Screening data from PubChem.
4MU fluor: compound fluoresces in the 4-MU spectral region; max dye-equivalent concentration, M; 59,000 tested, 11% active; compound autofluorescence, 340/450 nm, 4-MU equivalents; stronger effect = higher value; in the data active means max dye-equivalent concentration above about 10 nM; inconclusive means mostly about 1.1 nM to 9.6 nM
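Compounds in 100 mM Tris, pH 8.0, sat 15 min at room temperature before fluorescence was read at 340 nm excitation/450 nm emission; a per-plate six-point 4-MU standard curve converted signals to dye-equivalent concentration at each compound concentration.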
AID923: qHTS Assay for Allosteric/Competitive Inhibitors of Caspase-1: Spectroscopic Profiling in AFC Spectral Region | compound fluorescence, AFC spectral region (405/520 nm) | Potency, µM (highest dose often 57.5 µM), without a hit: at the highest dose fluorescence increase, hits mostly activators | 75,000 tested, 1.1% active | AID 923, 2007; further: potency means the concentration at half of the fitted maximal effect; 0% is about no effect
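Titrations up to 57 uM read every 20 sec for 3 min (405/520 nm) with 50 nM caspase 1 and 5 uM Ac-WEHD-AFC, pH 7.5 HEPES buffer. Fluorescence-vs-time intercept gave baseline, scaled against on-plate AFC standard.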
A350 fluor: compounds fluorescent in Alexa 350 spectral region | max dye-equivalent concentration, M | AID 590 | 59,000 tested, 11% active | Compound autofluorescence, 340/450 nm, Alexa 350 dye-equivalents; stronger effect = higher value; in the data active means max dye-equivalent concentration above about 10 nM; inconclusive means mostly about 1.1 nM to 9.6 nM
HSD17B inh: blocks hydroxysteroid 17-beta dehydrogenase activity | Q99714 | recombinant HSD17B10, NADH fluorescence kinetic | Potency, µM (series often up to 57.1 µM), without a hit: at the highest dose activity change, negative = inhibition, hits mostly inhibitors | 75,000 tested, 7.6% active | AID 893;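 further: the protocol describes HADH2 (HSD17B10) and not the HSD17B4 of the title; potency means the concentration at half of the fitted maximal effect; on the % scale 0 is the no-effect control and ±100 the full control effect; nearly all actives have a fitted effect of over 70% in size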
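20 nM HADH2, pH 9.0 Tris/Tween; cpd preinc 15 min RT; start w/ 1 mM NAD+ + 90 uM b-hydroxybutyryl-CoA; kinetic fluor ex360/em450 q30s x 4 min; delta last-first.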
HADH2 inh: inhibitors of human HADH2 dehydrogenase; Potency, µM (doses to about 57.1 µM), for the others: at the highest dose activity change, negative = inhibition, most hits filed as inhibitors; 73,000 tested, 3.4% active; recombinant HADH2, NADH fluorescence, beta-hydroxybutyryl-CoA; AID 886; further: potency means the concentration at half of the fitted maximal effect; on the % scale 0 is the no-effect control and ±100 the full control effect; nearly all actives have a fitted effect of over 60% in size
Target sequence (Q99714 whole entry, looked up, one chain of several): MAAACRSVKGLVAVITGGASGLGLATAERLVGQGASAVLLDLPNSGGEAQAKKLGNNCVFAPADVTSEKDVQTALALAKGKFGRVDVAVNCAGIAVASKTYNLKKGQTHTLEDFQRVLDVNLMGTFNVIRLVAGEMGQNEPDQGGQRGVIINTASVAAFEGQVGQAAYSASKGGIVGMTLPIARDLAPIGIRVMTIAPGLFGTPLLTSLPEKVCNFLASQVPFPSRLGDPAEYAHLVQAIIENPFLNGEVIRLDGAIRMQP
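His-tagged recombinant enzyme from E. coli, 20 nM, preincubated 15 min RT with compound; reaction started with 1 mM NAD+ and 90 uM beta-hydroxybutyryl-CoA in 100 mM Tris-HCl pH 9.0. NADH fluorescence (ex 360/em 450) read over 4 min; last-minus-first difference.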
CRE Fsk mod: modulators of forskolin-stimulated CRE signaling in CHO cells | CHO CRE-bla reporter (cAMP response element driving beta-lactamase), forskolin EC10, beta-lactamase ratio | Potency, µM (titrated, usually from 38.2 µM), inactives show at the highest dose activity change, negative = inhibition, hits mostly activators | 71,000 tested, 2.5% active | AID 662; active means well fitted activation curve with a large enough effect in the signal ratio, with a control signal flat, not every such curve was filed as active; inconclusive means small, poorly fitted or top-dose-only effect, or effect the other way, or a change in a side signal; the % refers to the signal ratio; further: potency means the concentration at half of the fitted maximal effect; % of control where 0% means no effect
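CRE-bla CHO cells stimulated with EC10 NKH 477 (water-soluble forskolin) and compound titrations, 3 h at 37C; beta-lactamase read with CCF4 after 2 h at room temperature. Activity from 460/530 nm emission ratio, AC50 values for positive or negative modulation.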
* marks the source's active call; other numbers are inactive results; [ ] = another dose, or the depositor's remark. Compounds with a hit are over-represented: about 14% of the library has one in this group of screens. Unless noted, the call rests on the fitted dose curve; in most records, active means well fitted curve in the direction sought with a large enough effect; inconclusive means small, poorly fitted or top-dose-only effect, or another doubt; inactive means no such curve, though single readings can be large; an effect the other way counts as inactive or inconclusive.

CCCCCCC1=Cc2cc(OC)c(OC)cc2C(C(C(C)=O)C(=O)OC)O1 (stereo not given) was read as AID923 0%[11.5 µM], HSD17B inh 2%[11.4 µM] and HADH2 inh 0%[11.4 µM].
Cc1nc2c(-c3ccccc3)c(C)nn2c(C)c1CC(=O)O was read as 4MU fluor inactive, AID923 0%, A350 fluor inactive, HSD17B inh 7%, HADH2 inh -2% and CRE Fsk mod inconclusive.
`Nc1cc(N)nc(SCC(=O)NCC2CCCO2)n1` (stereo not given) gave 4MU fluor 7.8e-08M*, AID923 1%, A350 fluor 8.2e-08M*, HSD17B inh 6%, HADH2 inh 9% and CRE Fsk mod 3%.
For O=c1c2cc(-c3ccccc3)sc2ncn1/N=C/c1ccco1 the results were AID923 2%, HSD17B inh 25µM*, HADH2 inh -26%[11.4 µM] and CRE Fsk mod inconclusive.
CCC(CC)COC(=O)C(C#N)c1nc2ccccc2nc1N1CCN(CC)CC1 (stereo not given) was read as 4MU fluor 1.8e-08M*, AID923 21%, A350 fluor inconclusive, HSD17B inh -22%, HADH2 inh -5% and CRE Fsk mod inconclusive.
Screening CC(C)(C)c1cc(-c2ccco2)c(C#N)c(SCC#N)n1 returned 4MU fluor 1.8e-08M* and A350 fluor 2.2e-08M*.
Screening O=C(NCc1ccccc1)c1c(F)c(F)c(F)c(F)c1F returned 4MU fluor inactive, AID923 -1%, A350 fluor inactive, HSD17B inh 1%, HADH2 inh -1% and CRE Fsk mod inconclusive.
`COc1ccc(C(=O)n2nc(-c3ccco3)nc2SC)cc1OC` gave 4MU fluor inactive, AID923 1%, A350 fluor inactive, HSD17B inh inconclusive, HADH2 inh -22% and CRE Fsk mod inconclusive.
Screening CS(=O)(=O)Nc1cccc(-c2nccc(NCc3cccs3)n2)c1 returned 4MU fluor inactive, AID923 2%, A350 fluor inactive, HSD17B inh 1%, HADH2 inh 5% and CRE Fsk mod 6%.
Screening Cc1ccc2cc(C)c(SCC#N)nc2c1 returned 4MU fluor 1.3e-08M*, AID923 1%, A350 fluor 1.3e-08M*, HSD17B inh 0%, HADH2 inh -8% and CRE Fsk mod 12%.
For CCn1c(SC/C=C/c2ccccc2)nnc1-c1cccs1 the results were 4MU fluor inconclusive, AID923 0%, A350 fluor inconclusive, HSD17B inh 25µM*, HADH2 inh inconclusive and CRE Fsk mod inconclusive.
`Cc1ccc(OCCCn2c(CO)nc3ccccc32)cc1` gave 4MU fluor inactive, AID923 -3%, A350 fluor inactive, HSD17B inh -2%, HADH2 inh 4% and CRE Fsk mod -15%.
`c1ccc(-c2nnc3sc(-c4csc5c4CCCC5)nn23)cc1` gave 4MU fluor inactive, AID923 -6%, A350 fluor inactive, HSD17B inh inconclusive, HADH2 inh 3.2µM* and CRE Fsk mod inconclusive.
N#Cc1nc(COc2ccccc2)oc1N1CCOCC1 was read as 4MU fluor inactive, AID923 3%, A350 fluor inactive, HSD17B inh 9%, HADH2 inh 7% and CRE Fsk mod 3%.
For Cc1cnc(CNc2ccnc(-c3cccc(C#N)c3)n2)cn1 the results were 4MU fluor inactive, AID923 0%, A350 fluor inactive, HSD17B inh 1%, HADH2 inh -7% and CRE Fsk mod inconclusive.
`COc1ccc(-c2oc3ncn4nc(Cc5ccccc5)nc4c3c2-c2ccc(OC)cc2)cc1` gave 4MU fluor 6.9e-08M* and A350 fluor 7e-08M*.
For CCCCN1Cc2cc(C(=O)c3cc(F)ccc3O)cnc2NC1=O the results were 4MU fluor 1.4e-08M*, AID923 3%, A350 fluor 1.5e-08M*, HSD17B inh inconclusive, HADH2 inh 3% and CRE Fsk mod -23%.
`CC1(C)Cc2c(sc3c2c(=N)n(Cc2ccco2)c(=O)n3Cc2ccccc2)CO1` gave 4MU fluor 2.5e-08M*, AID923 -1%, A350 fluor 2.4e-08M*, HSD17B inh -17%, HADH2 inh -2% and CRE Fsk mod inconclusive.
`Cc1ccc(CC(NC(=O)c2ccccc2)C(=O)N2CCCC2C(=O)O)cc1` (stereo not given) gave 4MU fluor inactive, AID923 0%, A350 fluor inactive, HSD17B inh -7%, HADH2 inh -15% and CRE Fsk mod 0%.
Screening COCCNc1ncnc2ccc(-c3ccc(N(C)C)cc3)cc12 returned 4MU fluor inactive, AID923 3%, A350 fluor inactive, HSD17B inh -6%, HADH2 inh -26% and CRE Fsk mod 22%.
CNc1ncncc1-c1ccccc1OC was read as 4MU fluor inactive, AID923 -2%, A350 fluor inactive, HSD17B inh -4%, HADH2 inh inconclusive and CRE Fsk mod -14%.
Screening Nc1ccc(N=Nc2c(S(=O)(=O)O)cc3ccccc3c2S(=O)(=O)O)cc1 returned 4MU fluor inconclusive, AID923 -2%[11.5 µM], A350 fluor inconclusive, HSD17B inh -2%[11.4 µM], HADH2 inh 14%[11.4 µM] and CRE Fsk mod 11%[7.6 µM].
`CCN1C(C)=C(C(=O)OC)C(c2ccccc2)N2C(=O)[C@@]3(C(=O)OC)O[C@@]12C1C(=O)N(c2ccccc2)C(=O)C13` (stereo not given in full) gave AID923 2%[11.5 µM], HSD17B inh -3%[11.4 µM] and HADH2 inh 1%[11.4 µM].
`CC(C)[C@]1(Cl)CC[C@@H]2[C@]3(C)CCC[C@@](C)(C(=O)O)[C@H]3C[C@H](Cl)[C@@]2(Cl)[C@H]1Cl` gave 4MU fluor inactive, AID923 -2%[11.5 µM], A350 fluor inactive, HSD17B inh -5%[11.4 µM], HADH2 inh 8%[11.4 µM] and CRE Fsk mod 0%[7.6 µM].
Screening COC(=O)[C@@]1(Cc2ccc(F)cc2)[C@H]2c3cc(C(=O)N4CCCC4)n(CCN4CNCC4=O)c3C[C@H]2CN1C(=O)c1ccccc1 returned AID923 -1%, HSD17B inh -10%, HADH2 inh 5% and CRE Fsk mod inconclusive.
For CCN1CCN(Cc2cc(=O)oc3cc(C)cc(C)c23)CC1 the results were 4MU fluor inactive, AID923 -1%, A350 fluor inactive, HSD17B inh 5%, HADH2 inh 5% and CRE Fsk mod -3%.
For O=S(=O)(O)c1cc(O)c2c(N=Cc3ccccc3O)cc(S(=O)(=O)O)cc2c1 the results were 4MU fluor 1e-07M*, AID923 2%[11.5 µM], A350 fluor 1.2e-07M*, HSD17B inh 4µM*, HADH2 inh 2µM* and CRE Fsk mod inconclusive.
